Measurements from ChEMBL document CHEMBL3988442, “University of Dundee, Small-Polar-MMV Screening Library” (2021).
Screen size: about 48,000 compounds; about 13,000 (27%) showed an effect of 50% or more. The list shows a part of the results.

Test system: Wolbachia pipientis
Assay: Anti-Wolbachia Cell-Based Screen
Type: functional
Parameters: scale not given: in the data most compounds retested in dose-response had high values
Settings: 5 µM

Row | SMILES | Percent Effect [%]
1 | CC(C)C(=O)NCCCn1ncc2c(Cl)cccc21 | -4.05
2 | Cn1cc(C(=O)N2CC[C@@H]3[C@@H]2CCN3c2ncc(F)cn2)cn1.O=C(O)C(F)(F)F | 3.256
3 | CSCCc1c(-c2ccccc2)ncn1CC(C)(C)N1CCCC1 | -6.465
4 | COc1ccc(Cl)cc1CS(=O)(=O)CC(=O)N(C)Cc1ccccc1F | -1.573
5 | CC(C)CCN1CCC2(CC1)NCc1ccccc1NC2=O | 110.4
6 | CCOc1nc2cnccc2n(CC(=O)Nc2ccccc2OC)c1=O | 90.9
7 | CN1CCOC(CNCc2coc(-c3ccccc3Cl)n2)C1 (centres undefined) | 105.3
8 | Cc1ccc(CN2CCNC(=O)C2CC(=O)NCc2n[nH]c(C)n2)cc1 (centres undefined) | 3.294
9 | CC(=O)Nc1cc(Br)cnc1OCC(F)(F)F | -6.07
10 | CN(C)CC1(O)CCCN(C(=O)Cc2ccc(Cl)c(Cl)c2)C1 (centres undefined) | 6.381
11 | COCCC(=O)N1CCC(c2nc(O)cc(-c3ccncc3)n2)C1 (centres undefined) | 95
12 | COc1cc(N2CC[C@@H]3O[C@@H](C(=O)NC(C)C)C[C@@H]32)ncn1 | 103.8
13 | CCN(C(C)c1cccc(O)c1)S(=O)(=O)c1cccnc1 (centres undefined) | -1.511
14 | O=C(CN1CC(n2cccn2)C1)NCCCc1ccccc1 | -6.652
15 | CC(=O)NCC(=O)N1CCCC2(CCC(=O)N(CCc3c[nH]cn3)C2)C1 (centres undefined) | 7.336
16 | CCCn1cc(C(=O)n2nc(C)cc2C)c(S(=O)(=O)N2CCSCC2)n1 | -15.72
17 | CC(C)c1noc(Cn2ncc3ccccc3c2=O)n1 | -9.946
18 | COCc1nnc(C(=O)N(C)Cc2ccc(OC)cc2)o1 | -21.92
19 | Cc1c(C(=O)N2CC(C)(C)C2(C)C)nnn1-c1cccc2cnccc12 | -4.075
20 | Cc1cccc(-c2c[nH]c(C3CCCN3C(=O)C3CCOCC3)n2)c1 (centres undefined) | 16.55
21 | CN(C)c1cc(CNC(=O)Nc2ccc(F)cc2)ccn1 | 2.745
22 | CC(C)c1cc(C(=O)N2C[C@@H](C)[C@](O)(C3CC3)C2)[nH]n1 | 9.432
23 | CCc1noc(CNc2c(F)cccc2-n2cccn2)n1 | -15.19
24 | Cc1cc(C)n(C2CCCN(C(=O)c3ccc(F)cc3F)C2)n1 (centres undefined) | 0.0476
25 | CC(C)CN1CCCn2nc(CNC(=O)CCN)cc2C1 | -4.677
26 | CS(=O)(=O)N1CCN(c2ccc(Nc3ccccn3)nn2)CC1 | 2.595

Row | SMILES | Percent Effect [%]
27 | CC1CCN(c2ccnc3ccc(Br)cc23)CC1 | -3.339
28 | Cc1cnn(CC2CCCN2C(=O)c2ccccc2-n2cnnn2)c1 (centres undefined) | 114.3
29 | N#Cc1ccc(S(=O)(=O)Nc2cnn(C3CCOCC3)c2)cc1 | 136.3
30 | CCc1noc(C(C)N2CCN(Cc3noc(C)n3)CC2)n1 (centres undefined) | -22.55
31 | O=C(c1ccoc1)N1CCCC1C1CCN(Cc2ccccc2)CC1 (centres undefined) | -51.53
32 | CS(=O)(=O)NC1CCCN(Cc2ccccn2)C1 (centres undefined) | -8.857
33 | CC(C)c1nc(C2CCCN(c3cnc4ccccc4n3)C2)no1 (centres undefined) | 3.044
34 | CCOC(C)c1nc(CN2CCNCC2)cs1 (centres undefined) | 1.236
35 | O=c1[nH]nc(CNCc2ccc(OC34CCCN(CC3)C4)cc2)[nH]1 (centres undefined) | 93.23
36 | CCn1nc(CNC(=O)C2CCCN(CC(N)=O)C2)c2ccccc21 (centres undefined) | 4.996
37 | CCOc1cccc(CNc2cncc(-n3cccn3)n2)c1 | 10.28
38 | O=C(NCCN1CCCC(CO)C1)c1ccc2scnc2c1 (centres undefined) | -0.5362
39 | O=C(NCC1CCN(CCc2ccccc2)C1)c1cc(Cl)c[nH]1 (centres undefined) | 98.65
40 | O=C(NC1CC1)N1CCn2c(Cn3cccn3)cnc2C1.O=C(O)C(F)(F)F | 5.205
41 | CNc1ncc(-c2csc(NC(=O)C[C@H]3COCCN3)n2)cn1.Cl | 71.35
42 | CCc1nc(CC(=O)NC(C#N)CC(C)C)cs1 (centres undefined) | 0.9973
43 | O=C(c1ccccn1)N1CCC(Nc2cccnn2)CC1 | 18.78
44 | CCN1CCCC(C)(C(=O)NCc2nccn2Cc2ccccc2)C1 (centres undefined) | 105.1
45 | O=C(C1CCC1)N1CCN(c2snc3ccccc23)CC1 | 4.764
46 | Cc1cccc(C(=O)N2CCc3ncnc(C4CCOC4)c3CC2)n1.O=C(O)C(F)(F)F (centres undefined) | -11.48
47 | Fc1ccccc1CN1CCCN(c2ccc3cc[nH]c3n2)CC1 | -2.258
48 | Cn1nnc2cc(C(=O)NS(=O)(=O)c3cccc(C#N)c3)ccc21 | -4.102
49 | Cc1noc(-c2ccc(N(C)Cc3ccncn3)nc2)n1 | -29.65
50 | COc1c(C2CCCN2C(=O)c2ccc(N(C)C)nn2)c(C)nn1C (centres undefined) | 97.2
51 | CCN(CC(C)C#N)C(=O)CNc1ccc(F)c(C)c1 (centres undefined) | 98.55
52 | COc1ccc2c(c1)s/c(=N\C(=O)CSCC(=O)Nc1nccs1)n2C | -4.566

Row | SMILES | Percent Effect [%]
53 | Cc1noc(OCc2ccc(C#N)cc2)n1 | 3.288
54 | Cn1c2c(ccc1=O)CC(Nc1ncc(F)cn1)CC2.O=C(O)C(F)(F)F (centres undefined) | -3.561
55 | COc1ccc(N(c2ccc(C)cc2)c2ccc(C(=O)O)s2)cc1 | 128.9
56 | Cn1c(=O)c2cc(C(=O)NCc3ccncc3)ccc2n(C)c1=O | 119.1
57 | CN1CCN(Cc2ccncc2)C(=O)C12CCN(c1nccs1)CC2.O=C(O)C(F)(F)F.O=C(O)C(F)(F)F | -19.3
58 | Cc1ccc(C(=O)N2CC(c3cccnc3)C2)cc1N1CCNC1=O | -5.741
59 | CC(=O)N1N=C(c2cccs2)OC1C(=O)NCc1ccc(C)o1 (centres undefined) | 124.5
60 | CN(C)c1ccc(CC(=O)N2C[C@H](C3CC3)[C@@H](N)C2)cc1 | -4.487
61 | Cn1[nH]c(C2CCC2)c(-c2ccc3c(c2)OCO3)c1=N | 9.847
62 | Cc1noc(COCC(=O)Nc2ncccc2Br)n1 | -14.88
63 | Cc1nccc(NCc2cc3n(n2)CCCN(C(=O)C2CCC2)C3)n1 | 100.1
64 | Cc1c(C(=O)NCCC(=O)N2CCCC2)cccc1-c1ccccn1 | 102.1
65 | COc1cc(Cl)c(C)cc1-n1nnc(C(=O)O)c1-c1ccncc1 | -11.88
66 | Cc1nc(CN(C)C2CCN(CC3CCOCC3)C2)no1 (centres undefined) | 108.1
67 | Cc1cc(C)n(C2CCN(Cc3nc4ccccc4n3C)CC2)n1 | 188.5
68 | Cc1ncc(CNc2ccc(C(=O)NCc3ccco3)cc2C)s1 | -10.56
69 | CN(C)C(=O)C1CCCN1C(=O)c1ccc(Cn2ccnc2)o1 (centres undefined) | -6.024
70 | COC(=O)N1CCc2ccccc2C1C(=O)NCc1nc(C)no1 (centres undefined) | 2.573
71 | CS(=O)(=O)c1cnc(N2CCCC2)nc1C1CCN(C(=O)C2CC2)CC1 | 114.1
72 | COCC(O)CN1CCC(=O)N(CC=C(C)C)Cc2ccccc21 (centres undefined) | 122.6
73 | CN(C)C(=O)CN1CCC2(CC1)COc1ccccc1S(=O)(=O)N(C)C2.O=C(O)C(F)(F)F | 107.3
74 | CN(Cc1ccncc1)C1CC2(CCN(C(=O)c3ccnnc3)CC2)C1 | 2.338
75 | COCCNC(=O)C1CN(Cc2cccnc2)Cc2ccnn2C1.O=C(O)C(F)(F)F.O=C(O)C(F)(F)F.O=C(O)C(F)(F)F (centres undefined) | 1.319
76 | Cn1cc(NC(=O)CCCc2cccs2)c(=O)n(C)c1=O | -5.332
77 | COc1ccccc1CC(=O)N1CCC(NCc2cc[nH]c2)CC1 | 5.746
78 | CC(C)OC(=O)CN1N=C(C(=O)N2CCCC2)S(=O)(=O)c2ccccc21 | 15.65

Row | SMILES | Percent Effect [%]
79 | CC(NCCCn1ccnc1)c1ccc(N2CCCS2(=O)=O)cc1 (centres undefined) | -4.666
80 | Cc1nc(N2CCOCC2)nc2c1CCN(C(=O)N1CCCC1)CC2 | 118.6
81 | Cn1cc(-c2nnn3c2COC(CNCc2nccs2)C3)cn1 (centres undefined) | 7.882
82 | Cc1ccccc1C1CCCN1C(=O)CN1CC2(CCNCC2)OC1=O (centres undefined) | -3.464
83 | COCc1ncc(CN2CC(Oc3c(C)cccc3C)C2)cn1 | 2.359
84 | Cc1cc(N(C)C)nc(N2CCn3c(nnc3C(C)C)C2)n1 | -5.2
85 | Cc1nc(C)n(CC2CN(c3ncnc4[nH]ccc34)CCO2)n1 (centres undefined) | 9.938
86 | CN(Cc1ccc(-n2cccn2)cc1)CC1CCCN1c1cccnn1 (centres undefined) | 115.9
87 | Cn1cnc(S(=O)(=O)N2CCO[C@H]3[C@@H](OCC4CC4)CC[C@@H]32)c1 | -7.379
88 | N#CCc1ccc(OCC(=O)NS(=O)(=O)c2ccc(Br)s2)cc1 | -7.056
89 | O=C(NCc1cc2n(n1)CCCN(Cc1ccc(CO)o1)C2)C1CCC1 | -16.23
90 | COCCCN1CCCN(C(C)c2nc(C3CC3)no2)CC1 (centres undefined) | -0.2305
91 | CCn1nc(C)c2ncnc(NCC(=O)N3CCOCC3)c21 | 4.727
92 | CCNC(=O)Cc1ccc(NC(=O)NC(CC)c2ccncc2)cc1 (centres undefined) | 3.124
93 | Cc1c(C2CCCN(C(=O)OC(C)(C)C)C2)n2c(nc1=O)CCC2 (centres undefined) | 101.7
94 | CCN(CC)c1ncc2c(O)nc(C3CCNCC3)cc2n1 | 97.4
95 | CSc1ccc(NC(=O)NCC(O)C(C)C)cc1F (centres undefined) | -14.41
96 | CC(c1cc(F)ccc1F)N(C)CCS(=O)(=O)CCC(N)=O (centres undefined) | -2.852
97 | Cc1cc(C(=O)NCCN2CCN(S(C)(=O)=O)CC2)no1.Cl | 11.14
98 | COc1ccc(CN2CCOC3(CCCN(c4cnccn4)C3)C2)cc1.O=C(O)C(F)(F)F.O=C(O)C(F)(F)F (centres undefined) | -2.164
99 | O=C(N1CCCC1)C12CC(CN1Cc1nccs1)C2 | -16.8
100 | Cc1ccccc1CN1C[C@@H](CN(C)CCO)[C@@H](CO)C1 | 4.643
101 | COc1ccc(CN(Cc2cnn(C)c2)CC(C)C)cn1 | -28.68
102 | COc1cc(CNC(=O)NCc2c(C)cc(C)[nH]c2=O)ccc1C | 1.509
103 | CCn1ncnc1C(C)NC(=O)CC1CCN(C(C)C)CC1 (centres undefined) | -18.67
104 | CC(O)CN1CCC(CNCc2ccc(S(C)(=O)=O)cc2)CC1 (centres undefined) | -7.013
